About 79,000 compounds went through this panel and 15% of them were active in at least one assay; those are over-represented in the sample as a whole. Unmarked numbers belong to inactive results. Active and inactive are the calls of the source. No stated cut-off is given here; in the data, active means growth inhibition above about 70%; inactive means the rest.
How the values were obtained:
[1] = NCI Yeast Anticancer Drug Screen. Data for the rad52 strain (AID 147);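 further: 0% = growth of vehicle-treated control cultures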; details: S. cerevisiae rad52 mutant growth inhibition, hits give high values
How it was run: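 Screen used a yeast mutant impaired in DNA repair. After compound exposure, growth was measured. Values reflect inhibition compared with vehicle-treated cells.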

[2] = NCI Yeast Anticancer Drug Screen. Data for the wt1 strain (AID 149);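 further: 0% = growth of vehicle-treated wt1 cultures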; details: S. cerevisiae wt1 strain (SPY 50644) growth inhibition, hits give high values
How it was run: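 The wt1 strain was treated with compounds, and growth was compared with vehicle-treated cultures to give inhibition.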

[3] = NCI Yeast Anticancer Drug Screen. Data for the rad50EPP+ strain (AID 151);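 further: 0% = growth of vehicle-treated control cultures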; details: S. cerevisiae rad50 mutant strain, hits give high values
How it was run: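 Exposing the rad50EPP+ strain to each compound, growth was compared with vehicle-only cultures to give inhibition.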

[4] = NCI Yeast Anticancer Drug Screen. Data for the rad50 strain (AID 155);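 further: 0% = growth of vehicle-only cultures of the same strain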; details: S. cerevisiae rad50 strain growth inhibition, hits give high values
How it was run: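 Cells are treated with compound, grown, and their growth is then scored against vehicle-only cultures of the same repair-deficient yeast strain.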

[5] = NCI Yeast Anticancer Drug Screen. Data for the mec2-1 strain (AID 157); details: S. cerevisiae mec2-1 strain, hits give high values
How it was run: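 Readout is yeast growth inhibition, normalised to vehicle-treated controls, in the mec2-1 strain exposed to compound.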

[6] = NCI Yeast Anticancer Drug Screen. Data for the rad14 strain (AID 159);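 further: 0% = growth of vehicle-treated control cultures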; details: S. cerevisiae rad14 strain growth inhibition, hits give high values
How it was run: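 Readout: yeast growth inhibition, referenced to vehicle-only cultures. Strain bears a defined alteration in DNA damage repair.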

[7] = NCI Yeast Anticancer Drug Screen. Data for the sgs1 mgt1 strain (AID 161);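 further: 0% = growth of cultures given vehicle only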; details: S. cerevisiae sgs1 mgt1 strain, hits give high values
How it was run: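 Yeast cells carrying a defined DNA-repair defect were exposed to test compounds. Growth inhibition was measured relative to vehicle-treated controls.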

[8] = NCI Yeast Anticancer Drug Screen. Data for the CLN2oe strain (AID 163);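 further: 0% = growth of vehicle-only control cultures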; details: S. cerevisiae CLN2oe strain, hits give high values
How it was run: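 Values reflect how much compound exposure reduced yeast growth, referenced to vehicle-exposed cells. Assay organism is a strain with a defined genetic change affecting cell-cycle control.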

[9] = NCI Yeast Anticancer Drug Screen. Data for the cln2 rad14 strain (AID 165);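 further: 0% = growth equal to vehicle treated cultures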; details: S. cerevisiae cln2 rad14 strain, hits give high values
How it was run: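 Relative to vehicle controls, growth inhibition of compound-treated cln2 rad14 yeast was recorded.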

[10] = NCI Yeast Anticancer Drug Screen. Data for the bub3 strain (AID 167); details: S. cerevisiae bub3 mutant strain, hits give high values
How it was run: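 Part of a panel of yeast mutants defective in DNA damage repair or cell cycle regulation. Each strain is grown with compound, and inhibition is calculated relative to solvent-treated cultures.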

[11] = NCI Yeast Anticancer Drug Screen. Data for the wt2 strain (AID 169);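 further: 0% = growth of vehicle-treated yeast cultures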; details: S. cerevisiae wt2 strain growth inhibition, hits give high values
How it was run: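 Values express reduction in yeast growth under compound treatment, referenced to vehicle-treated cells.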

[12] = NCI Yeast Anticancer Drug Screen. Data for the mlh1 strain (AID 171);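 further: 0% = growth of vehicle-treated control cultures of the same strain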; details: S. cerevisiae mlh1 strain growth inhibition, hits give high values
How it was run: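 Steps: expose the defined-mutant yeast strain to compound; expose a parallel culture to vehicle; measure growth; express compound effect as inhibition relative to the vehicle culture.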

[13] = NCI Yeast Anticancer Drug Screen. Data for the sgs1 strain (AID 173);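 further: 0% = growth of vehicle-only control cultures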; details: S. cerevisiae sgs1 mutant, hits give high values
How it was run: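 Treat defined-mutant yeast with compound; measure growth; calculate inhibition relative to vehicle-treated cells.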

[14] = NCI Yeast Anticancer Drug Screen. Data for the mlh1 rad18 strain (AID 175); details: S. cerevisiae mlh1 rad18 strain growth inhibition, hits give high values
How it was run: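 Test agents were incubated with a yeast strain of defined genotype (DNA damage repair defect). Inhibition of growth was derived by comparison with vehicle-exposed cultures.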

[15] = NCI Yeast Anticancer Drug Screen. Data for the rad18 strain (AID 177); details: S. cerevisiae rad18 mutant growth inhibition, hits give high values
How it was run: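 A genetically defined yeast mutant impaired in DNA damage repair was treated with test compounds, then its growth was measured against cultures receiving vehicle alone.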

[16] = at 5.0 µM (retest, dose inferred, filed as 0.5)
[17] = at 50.0 µM (retest, dose inferred, filed as 5.0)

With `CC(C)OP(=O)(OC(C)C)/C(Cl)=N/Nc1ccc([N+](=O)[O-])cc1` the growth inhibition ([1]; at 1.2 µM) was -10%, the growth inhibition ([1]; at 3.7 µM) was -6% and the growth inhibition ([1]; at 11.0 µM) was 52%. For the same molecule, the growth inhibition ([1]; at 33.0 µM) was 90% (active), the growth inhibition ([1]; at 100.0 µM) was 95% (active) and the growth inhibition ([2]; at 1.2 µM) was -10%. The growth inhibition ([2]; at 3.7 µM) was -10%, the growth inhibition ([2]; at 11.0 µM) was 19% and the growth inhibition ([2]; at 33.0 µM) was 38%. The growth inhibition ([2]; at 100.0 µM) was 85% (active), the growth inhibition ([3]; at 1.2 µM) was 25% and the growth inhibition ([3]; at 3.7 µM) was 50%. The growth inhibition ([3]; at 11.0 µM) was 93% (active), the growth inhibition ([3]; at 33.0 µM) was 96% (active) and the growth inhibition ([3]; at 100.0 µM) was 96% (active). For the same molecule, the growth inhibition ([4]; at 1.2 µM) was -10%, the growth inhibition ([4]; at 3.7 µM) was -21% and the growth inhibition [4, 16] was 19%. For the same molecule, the growth inhibition ([4]; at 11.0 µM) was 61%, the growth inhibition ([4]; at 33.0 µM) was 93% (active) and the growth inhibition [4, 17] was 95% (active). The growth inhibition ([4]; at 50.0 µM) was 88.7% (active), the growth inhibition ([4]; at 100.0 µM) was 94% (active) and the growth inhibition ([5]; at 1.2 µM) was -5%. It also gave a growth inhibition ([5]; at 3.7 µM) of -3%, a growth inhibition [5, 16] of 13% and a growth inhibition ([5]; at 11.0 µM) of 52%. For the same molecule, the growth inhibition ([5]; at 33.0 µM) was 81% (active), the growth inhibition [5, 17] was 80% (active) and the growth inhibition ([5]; at 50.0 µM) was 81% (active). For the same molecule, the growth inhibition ([5]; at 100.0 µM) was 90% (active), the growth inhibition ([6]; at 1.2 µM) was -8% and the growth inhibition ([6]; at 3.7 µM) was 6%. The growth inhibition ([6]; at 11.0 µM) was 24%, the growth inhibition ([6]; at 33.0 µM) was 34% and the growth inhibition ([6]; at 100.0 µM) was 80% (active). The growth inhibition [7, 16] was 6%, the growth inhibition [7, 17] was 74% (active) and the growth inhibition ([7]; at 50.0 µM) was 90.8% (active). For the same molecule, the growth inhibition ([8]; at 1.2 µM) was 18%, the growth inhibition ([8]; at 3.7 µM) was 20% and the growth inhibition ([8]; at 11.0 µM) was 79% (active). The growth inhibition ([8]; at 33.0 µM) was 95% (active), the growth inhibition ([8]; at 100.0 µM) was 96% (active) and the growth inhibition [9, 16] was 28%. For the same molecule, the growth inhibition [9, 17] was 80% (active), the growth inhibition ([9]; at 50.0 µM) was 89.2% (active) and the growth inhibition ([10]; at 1.2 µM) was -4%. For the same molecule, the growth inhibition ([10]; at 3.7 µM) was 3%, the growth inhibition [10, 16] was 29% and the growth inhibition ([10]; at 11.0 µM) was 86% (active). For the same molecule, the growth inhibition ([10]; at 33.0 µM) was 95% (active), the growth inhibition [10, 17] was 95% (active) and the growth inhibition ([10]; at 50.0 µM) was 91.6% (active). The growth inhibition ([10]; at 100.0 µM) was 95% (active), the growth inhibition ([11]; at 1.2 µM) was 3% and the growth inhibition ([11]; at 3.7 µM) was 5%. The growth inhibition ([11]; at 11.0 µM) was 39%, the growth inhibition ([11]; at 33.0 µM) was 71% (active) and the growth inhibition ([11]; at 100.0 µM) was 93% (active). For the same molecule, the growth inhibition ([12]; at 1.2 µM) was 13%, the growth inhibition ([12]; at 3.7 µM) was 23% and the growth inhibition ([12]; at 11.0 µM) was 86% (active). For the same molecule, the growth inhibition ([12]; at 33.0 µM) was 96% (active), the growth inhibition ([12]; at 100.0 µM) was 94% (active) and the growth inhibition ([13]; at 1.2 µM) was 28%. For the same molecule, the growth inhibition ([13]; at 3.7 µM) was 23%, the growth inhibition ([13]; at 11.0 µM) was 94% (active) and the growth inhibition ([13]; at 33.0 µM) was 97% (active). The growth inhibition ([13]; at 100.0 µM) was 98% (active), the growth inhibition [14, 16] was 47% and the growth inhibition [14, 17] was 97% (active). For the same molecule, the growth inhibition ([14]; at 50.0 µM) was 87.3% (active), the growth inhibition ([15]; at 1.2 µM) was 29% and the growth inhibition ([15]; at 3.7 µM) was 28%. For the same molecule, the growth inhibition ([15]; at 11.0 µM) was 85% (active), the growth inhibition ([15]; at 33.0 µM) was 96% (active) and the growth inhibition ([15]; at 100.0 µM) was 96% (active).

— PubChem BioAssay (NCI)
